Our source for the Potency values is PubChem BioAssay (NCATS).

Molecules are shown by their SMILES. Records with an inconclusive call do not appear. Entries that show only a call come without a potency. Calls of active or inactive are those of the source. Calls follow the shape of the dose curve; as a rule, active = well fitted inhibition curve with a large enough effect; inconclusive = small, poorly fitted or top-dose-only effect; inactive = no such curve, though single readings can be large or run the other way.
Potency is read from the fitted curve at half-maximal effect.

A short description of this assay: Primary qHTS for inhibitors of nuclear receptor binding SET domain protein 2 (NSD2) in an RCH-ACV wild type WT cells (2C) (AID 1645877). Also: nearly all actives have a fitted effect of over 70% in size. The note with it: RCH-ACV (leukaemia line) NSD2 WT (2C) viability, CellTiter-Glo, 72 h; series mostly up to 44.9 µM. On the technique in general: Quantitative high-throughput screening tests each substance at several concentrations.
On to `CC(C)Oc1ccc(-c2nc(-c3cccc4c3CCC4NCCC(=O)O)no2)cc1C#N` (stereo not given), for which the Potency result was “inactive”.
The entry for `COc1cn(-c2ccc(-n3cccn3)cc2F)nc(-c2ccnn2-c2ccccc2)c1=O` is “inactive”; for `COc1cc(OC)cc(-c2ccc3c(-c4ccc(F)cc4)[nH]nc3n2)c1` it is “inactive”.
The figure for `O=C(N[C@@H]1CC[C@@H](c2cccc(F)c2F)CN(CC(F)(F)F)C1=O)N1CCC(n2c(=O)[nH]c3ncccc32)CC1` is 16.3 µM (active).
The entry for `CN1CCN(C2=Nc3ccccc3Nc3ccc(O)cc32)CC1` is “inactive”; for `O=C(CC1CC(c2ccc(F)cc2F)=NO1)N1CCOCC1` (stereo not given) it is “inactive”.
For `NC(=O)[C@@H]1CC[C@H](c2ccc(OCc3ccccc3F)cc2)N1`, the Potency result was “inactive”.
The entry for `O=C(Nc1cc(-c2ccccc2)nn1-c1ccccc1)c1ccc([N+](=O)[O-])cc1` is “inactive”.
The entry for `Fc1ccccc1-c1nc2ccn(Cc3ccc(-c4ccc(C(F)(F)F)cc4C(F)(F)F)nn3)cc-2n1` is “inactive”; for `NC(=O)c1ccc(F)c2c1C[C@@H](N(C1CCC1)C1CCC1)CO2` it is “inactive”; for `O=C(O)c1ccnc2cc(-c3nc4ccccc4n3CCN3CCCCC3)sc12` it is “inactive”.
For `COc1ccc(CCc2nc3cc(-c4c(C)noc4C)ccc3n2C[C@H](C)N2CCOCC2)cc1Cl`, the Potency is 2.58 µM (active).
The entry for `O=C(NCCN1CCCC1)c1cc(-c2ccc(CN3CCOCC3)cc2)nc2ccc(F)cc12` is “inactive”.
The value for `Cc1ccc(C)c(NC(=O)CNS(=O)(=O)c2ccc3[nH]c(=O)oc3c2)c1` was “inactive”.
The entry for `COc1ccc(-n2c(=O)[nH]c3cc(C(=O)NCc4ccc(Cl)cc4)sc3c2=O)nc1OC` is “inactive”.
